HPGD block: qHTS Assay for Inhibitors of HPGD (15-Hydroxyprostaglandin Dehydrogenase) | Potency, µM, for the others: at the top dose activity change, negative = inhibition, usual class: inhibitors | actives 4.3% (n = 150,000) | purified HPGD, NADH fluorescence kinetic, PGE2 substrate | 15-hydroxyprostaglandin dehydrogenase [NAD(+)] (Homo sapiens), P15428; also: potency is read from the fitted curve at half-maximal effect
Target sequence (P15428 whole entry, looked up): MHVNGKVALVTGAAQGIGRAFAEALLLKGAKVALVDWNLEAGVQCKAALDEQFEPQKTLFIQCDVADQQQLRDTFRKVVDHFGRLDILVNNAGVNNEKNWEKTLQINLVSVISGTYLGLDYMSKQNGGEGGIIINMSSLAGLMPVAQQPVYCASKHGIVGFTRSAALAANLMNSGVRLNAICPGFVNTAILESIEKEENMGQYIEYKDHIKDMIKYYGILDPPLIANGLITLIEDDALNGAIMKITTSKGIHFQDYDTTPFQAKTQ
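20 nM HPGD preincubated 15 min at room temperature with compound in 50 mM Tris-HCl pH 8, 0.01% Tween 20. Started with 1 mM NAD+ and 30 uM prostaglandin E2; NADH fluorescence (360/450 nm) read 5 times over 30-s intervals, last minus first.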
ALDH1A1 block: qHTS Assay for Inhibitors of Aldehyde Dehydrogenase 1 (ALDH1A1); Purified ALDH1A1, NADH fluorescence, propionaldehyde substrate; Potency, µM (highest dose often 75.3 µM), for the others: top-dose activity, negative = inhibition, hits mostly inhibitors; actives 7.3% (n = 220,000); AID 1030, 2008;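 also: potency is read from the fitted curve at half-maximal effect; plate controls were no enzyme wells and a reference inhibitor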
IMPase inh: qHTS Assay for Identifying the Cell-Membrane Permeable IMPase Inhibitors; Inositol monophosphatase 1 (Rattus norvegicus), P97697; CHO-M1 cells, IP1 accumulation, HTRF TR-FRET ratio; inhibition (IP1 accumulation), % at 46.1 µM; 120,000 tested, under 10 active; active = well fitted curve in the direction sought with a large enough effect in the signal ratio, not every such curve was filed as active; inconclusive = small, poorly fitted or top-dose-only effect, or a change in a side signal; inactive = no such curve, though single readings can be large or run the other way; the % refers to the signal ratio;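 also: cells stimulated with carbachol in lithium chloride buffer; plate controls were DMSO basal wells for no effect and reference inhibitor wells for full effect; higher means more IMPase inhibition seen as more IP1 and lower FRET ratio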
Target sequence (P97697 whole entry, looked up): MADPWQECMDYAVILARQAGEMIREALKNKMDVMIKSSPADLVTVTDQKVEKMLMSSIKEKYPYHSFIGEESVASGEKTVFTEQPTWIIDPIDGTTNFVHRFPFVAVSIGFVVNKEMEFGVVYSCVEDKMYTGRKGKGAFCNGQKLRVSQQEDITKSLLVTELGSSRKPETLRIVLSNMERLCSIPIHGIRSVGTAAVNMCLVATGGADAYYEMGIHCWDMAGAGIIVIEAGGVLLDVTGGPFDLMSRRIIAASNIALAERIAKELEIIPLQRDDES
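Measured: the HTRF emission ratio (665/620 nm) plus the 620 nm donor channel, each fitted to the Hill equation to give AC50. Cells were CHO-M1 given compounds up to 46 uM and a 30 min carbachol stimulation at 37C.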
* = called active by the depositor; ? = inconclusive; . = no result shown; ! = not confirmed by another sample; [ ] = dose if it differs, or a comment. An excerpt weighted towards active compounds, which were near 9% of everything screened. Unless noted, calls follow the shape of the dose curve; as a rule, active = well fitted inhibition curve with a large enough effect (not every such curve was filed as active); inconclusive = small, poorly fitted or top-dose-only effect, or another doubt; inactive = no such curve, though single readings can be large or run the other way. Unless noted, % is scaled to controls: 0 for no effect and ±100 for the full control effect.

SMILES | HPGD block | ALDH1A1 block | IMPase inh
CCOc1ccc(N2C(=O)c3ccccc3C2=O)cc1 | -11% | 15% | ?
O=C(O)Cc1cccnc1C(=O)O | -3% | 13% | 0
O=C(Oc1ccc(Cl)c2cccnc12)N1CCCCCC1 | -19% | ? | -2
CCC(C)C1N=C(c2ccccc2)c2cc(Cl)ccc2N(CC(=O)NCc2ccco2)C1=O (stereo not given) | -3% | 0% | 5
CC1CC[C@@]2(OC1)OC1C(O)C3C4CC[C@H]5CC(O[C@@H]6O[C@@H](CO)[C@H](OC7OC(CO)C(O)C(OC8OCC(O)C(O)[C@H]8O)[C@@H]7O[C@@H]7OC(CO)[C@H](O)[C@@H](O[C@@H]8OC(CO)C(O)C(O)C8O)C7O)C(O)C6O)C(O)C[C@]5(C)C4CC[C@]3(C)C1C2C (stereo not given in full) | -4% | -4% | .
O=C(O)C[SH+]CC(=O)O.O=C(O)C[SH+]CC(=O)O.[Cu] | -5% | . | .
CN(CCc1ccc(Cl)c(Cl)c1)[C@@H]1CCCC[C@@H]1N1CCCC1 | . | 3.5µM* | .
CC(=NCc1cccnc1)c1c(O)n(Cc2ccccc2)c(=O)[nH]c1=O | 28µM* | ? | 0
Cc1nc(N)sc1CCN | 0% | 5% | -1
CCC(=O)Nc1ccc(Cl)c(Cl)c1 | -26% | -6% | .
Cc1cnc[nH]1 | -14% | 0.28µM* | .
CCOc1cc(CNCCc2c[nH]c3ccccc23)cc(Cl)c1OCC | -4% | -2% | .
Nn1c(Cc2cccc3ccccc23)n[nH]c1=S | . | 22µM* | .
CN(C(=O)Cc1ccc(Cl)c(Cl)c1)[C@H](CN1CCCC1)c1ccccc1 | -7% | -1% | 2
Nc1ncnc2c1ncn2[C@@H]1O[C@@H]2CO[P@](=O)(S)O[C@H]2[C@H]1O | -10% | ? | .
C/C=C1\C[N@@+]2(C)CC[C@@]34C(=C(C=O)[C@H]1C[C@H]32)Nc1ccccc14 | 16µM* | ? | -2[20.6 µM]
Cc1cc(C)cc(-n2c(C)cc(/C=C3\C(=O)NC(=O)N(C)C3=O)c2C)c1 | -3% | 12% | .
CC(O)CCl (stereo not given) | 1% | 22% | .
c1ccc2c(c1)CCCC2 | -7% | -16% | .
Oc1cccc(Cl)c1Cl | -1% | 8% | .
CCCCn1c(O)c(C(CC)=NCc2cccnc2)c(=O)[nH]c1=O | -15% | 2% | -3
O=C(O)[C@H](Cc1cnc[nH]1)N1C(=O)c2ccccc2C1=O | -1% | -7%[13.5 µM] | .
CCOC(=O)c1ccc(N2C(=O)CC(N3CC=C(c4ccc(F)cc4)CC3)C2=O)cc1 (stereo not given) | 28µM* | 3.5µM* | 3
O=Cc1cn(Cc2c(F)cccc2Cl)c2ccccc12 | . | 3.2µM* | .
N#CC(C#N)=Cc1cc(O)c(O)c(O)c1 | ? | 28µM* | 36
SMILES | HPGD block | ALDH1A1 block | IMPase inh
[N-]=[N+]=CC(=O)OCC(N)C(=O)O (stereo not given) | 1% | -6% | .
O=C(c1cc2c(s1)-c1ccccc1OC2)N1CCC2(CC1)OCCO2 | ? | ? | -1
C=CCn1c(=O)c(C=Nc2cccc([N+](=O)[O-])c2)c(O)n(CCCC)c1=O | -5% | -8% | 3
O=C1NC(=O)N(CCc2ccc(F)cc2)C(=O)/C1=C/c1ccco1 | . | 2.5µM* | .
COC(=O)C1=Nc2ccccc2/C1=C\c1c(O)n(-c2ccc(Br)cc2)c(=O)[nH]c1=O | 18µM* | 4% | .
O=C/C=C/c1ccccc1 | -9% | 13µM*! | .
COc1cc(/C=C(/C)[N+](=O)[O-])ccc1OCc1ccccc1Cl | 10µM* | 2.8µM* | .
N[C@@H](Cc1cc(O)c(O)cc1O)C(=O)O | . | . | -3
O=C1NC(=O)C(=Cc2ccc(N3CCN(C(=O)c4ccccc4)CC3)c([N+](=O)[O-])c2)C(=O)N1 | . | 11µM* | .
c1cc2c(c(NC3=NCCN3)c1)CCCC2 | -1% | 14%[13.5 µM] | .
S=C=S | -3% | ? | .
CCOc1cc(-c2c(C#N)c(=O)[nH]c3c2c(C)nn3-c2ccc(F)cc2)ccc1O | ? | ? | -16
CCN1C[C@@]2(COC)[C@H]3[C@@H](OC)[C@H]4C1[C@@]3([C@H](OC)C[C@@H]2O)[C@H]1C[C@@]2(O)[C@@H](OC(=O)c3ccccc3)[C@@H]1[C@@]4(OC(C)=O)[C@H](O)[C@@H]2OC | -6% | 1%[20.9 µM] | 2[20.6 µM]
Fc1ccc(NC2=NCCS2)cc1Cl | 13µM* | 7% | 4
O=C(c1cc(C(=O)NCc2ccccc2)c(=O)n(Cc2ccccc2)c1)c1cc(Br)ccc1O | 10µM* | -14% | .
CN1Cc2ccccc2[C@@H]2c3cccc4[nH]cc(c34)C[C@H]21 | -27% | 16µM*! | 15
COc1ccc(CN2CCN(C(=O)Cc3ccccc3)CC2)c(OC)c1 | -2% | 18µM* | .
Nc1cc(N2CCNCC2)ccc1[N+](=O)[O-] | -17% | 1% | .
COC(=O)[C@@]1(Cc2ccccc2)[C@H]2c3cc(C(=O)N(C)C)[nH]c3C[C@H]2CN1C(=O)c1ccccc1 | -1% | 3% | .
C=C(C)[C@]12C[C@@H](C)[C@@]34O[C@](Cc5ccccc5)(O[C@@H]1[C@@H]3C=C(COC(=O)Cc1ccc(O)c(OC)c1)C[C@]1(O)C(=O)C(C)=C[C@@H]41)O2 | -7% | 1% | .
O=C1CCCC2C3CC(CN12)C1CCCCN1C3 (stereo not given) | -6% | 6% | .
Cc1cccnc1-n1c(-c2ccco2)nc2ccccc2c1=O | . | 28µM* | 6
CCNC(C)(C)[C@@H](SS)c1ccc(Br)cc1 | 3.2µM* | ? | .
Cc1nn(Cc2ccccc2)c(C)c1C=C1C(=O)NC(=O)NC1=O | ? | -4% | .
CCCc1cc2c(n1CCO)C(C)C1CN(C(=O)c3ccccc3)C(C)(C(=O)OC)C21 (stereo not given) | -13% | 6% | .
SMILES | HPGD block | ALDH1A1 block | IMPase inh
CNC(=O)[C@@H]1C[C@H]1[C@@H](NP(=O)(c1ccccc1)c1ccccc1)c1ccccc1 | -2% | -11% | .
O=S(=O)(O)/C(=C\c1ccccc1)c1ccccc1 (tested in a mixture with another compound) | -1% | -7%[13.5 µM] | .
ClC(Cl)=C(c1ccc(Cl)cc1)c1ccc(Cl)cc1 | -1% | 12% | .
S=c1[nH]nc(-c2ccco2)n1-c1cccc2ccccc12 | ? | ? | 9
O=C1NC(=O)N(c2ccc3c(c2)OCO3)C(=O)/C1=C\c1ccc(-c2ccccc2C(=O)O)o1 | . | -14% | .
CC(=O)OC1CC[C@@]2(C)C3CC(=O)[C@]4(C)C(C(C)=O)=CCC4C3CC[C@H]2C1 (stereo not given in full) | -7% | 20% | .
COc1ccccc1N1C(=O)NC(=O)/C(=C/c2ccc3c4c(cccc24)CC3)C1=O | . | ? | -8
CN1C(=O)C(=Cc2ccccc2OCCOc2ccc([N+](=O)[O-])cc2)C(=O)N(C)C1=O | . | 3.5µM* | .
O=[N+]([O-])c1ccc(F)c([N+](=O)[O-])c1 | -24% | 20µM* | .
CCCCNC(=O)OC(C)CNC(=O)Oc1cccc(C)c1 (stereo not given) | -2% | ? | 25
O=[N+]([O-])c1ccc2c3c(cccc13)CC2 | -28% | 3.2µM* | .
CC(C)[C@H](NC(=O)[C@H](CCC(=O)O)NC(=O)[C@H](Cc1ccccc1)NC(=O)[C@H](C)NC(=O)[C@@H](N)Cc1ccc(O)cc1)C(=O)N[C@H](C(=O)NCC(N)=O)C(C)C | . | 7% | .
O=[N+]([O-])c1ccc(N2CCNCC2)c2ncccc12 | -8% | 9% | -7[1.84 µM]
O=C1NC(=O)C(=Cc2ccc(N3CCOCC3)o2)C(=O)N1 | . | 0% | .
O=C(Nc1cccc(F)c1)N1CC2(CCN(C(=O)Oc3ccccc3)CC2)C1 | -7% | -9% | .
O=C(c1cc(S(=O)(=O)N2CCCCC2)ccc1F)N1CCC2(CC1)OCCO2 | -5% | ? | 1
